From PubChem BioAssay (Tox21)
Inconclusive results are not listed. Calls of active or inactive are those of the source. Unless noted, calls come from the whole dose curve; as a rule, active = well fitted curve in the direction sought with a large enough effect in the repeat runs; inconclusive = weak or mixed curves; inactive = no such curve, though single readings can be large; an effect the other way counts as inactive or inconclusive.

How the values were obtained:
[1] = qHTS assay to identify small molecule antagonists of the androgen receptor (AR) signaling pathway using the MDA cell line in the presence of 0.5 nM R1881 - cell viability counter screen (AID 1259242); note: nearly all actives have a fitted effect of over 45% in size
In short: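 Live-cell protease fluorescence, CellTiter-Fluor, 30 min at 37C. Cells: MDA-kb2, 3,000/well, preincubated 5 hr. Compounds plus 0.5 nM R1881 final, 16 hr, 37C, 0% CO2.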

[2] = target: Estrogen receptor (Homo sapiens) (UniProt P03372); assay: qHTS assay to identify small molecule antagonists of the estrogen receptor alpha (ER-alpha) signaling pathway using the BG1 cell line in the presence of 0.1 nM 17-beta-estradiol (AID 1259244); note: nearly all actives have a fitted effect of over 50% in size
In short: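 Luminescence after ONE-Glo (30 min, room temperature) measured ERE-luciferase activity in VM7Luc4E2 cells treated 22 h with compound and 0.1 nM final 17beta-estradiol as stimulator.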

[3] = qHTS assay to identify small molecule HDAC inhibitors (AID 1259364);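 note: wild-type HCT-116 cells with endogenous class I/II HDAC activity; top concentration of the series differs between compounds; nearly all actives have a fitted effect of over 45% in size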
In short: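 HCT-116 (wild type), 1,500 cells/well, overnight; compound 2 hr 37C 5% CO2; HDAC-Glo I/II reagent 30 min RT; luminescence readout.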

[4] = qHTS assay to identify small molecule agonists of the sonic hedgehog signaling (Shh) pathway - cell viability counter screen (AID 1259366); note: nearly all actives have a fitted effect of over 50% in size
In short: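 NIH/3T3-derived 3T3 Gli1-Luc cells (stable Gli1-responsive firefly luciferase reporter) were seeded, rested 4 hr at 37 C/5% CO2, then exposed to compounds in DMSO for 24 hr; viability was read by CellTiter-Fluor fluorescence in the same wells.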

[5] = qHTS assay to identify small molecule antagonists of the sonic hedgehog signaling (Shh) pathway - cell viability counter screen (AID 1259367); note: nearly all actives have a fitted effect of over 55% in size
In short: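 Viability was read by CellTiter-Fluor fluorescence in the same wells, reagent added 23 hr into compound treatment and incubated 1 hr at 37C. The 3T3 Gli1-Luc reporter cells (2,000/well) received conditioned medium after compound and ran 24 hr.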

[6] = qHTS assay to identify small molecule agonists of the sonic hedgehog signaling (Shh) pathway (AID 1259368; calls by dose curve; note: series mostly up to about 92 µM; nearly all actives have a fitted effect of over 15% in size)
In short: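 Read-out: firefly luciferase luminescence from a Gli1 response element reporter stably integrated in NIH/3T3-derived 3T3Gli1-Luc cells, measured 30 min at room temperature after reagent addition. Compound exposure lasted 24 hr at 37 C, 5% CO2.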

[7] = target: Estrogen receptor beta (Homo sapiens) (UniProt Q92731); assay: qHTS assay to identify small molecule agonists of the estrogen receptor beta (ER-beta) signaling pathway (AID 1259377; active = well fitted activation curve with a large enough effect in the signal ratio in the repeat runs, not every such curve was filed as active; the % refers to the signal ratio)
In short: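 ER-beta-UAS-bla HEK293T (GripTite) cells carrying a UAS-driven beta-lactamase reporter, in medium with 2% charcoal-stripped FBS, were exposed to compounds for 16 hr at 37C; LiveBLAzer B/G FRET substrate was then added and fluorescence read after 2 hours at room temperature.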

[8] = target: Estrogen receptor beta (Homo sapiens) (UniProt Q92731); assay: qHTS assay to identify small molecule antagonists of the estrogen receptor beta (ER-beta) signaling pathway (AID 1259378; active = well fitted inhibition curve with a large enough effect in the signal ratio in the repeat runs, not every such curve was filed as active; the % refers to the signal ratio)
In short: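 Antagonist mode: compounds added to beta-lactamase reporter HEK293T ER-beta-UAS cells stimulated with E2 (1nM final), 16 hr at 37C. LiveBLAzer B/G FRET substrate, 2 hours room temperature, fluorescence read-out.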

[9] = qHTS assay to identify small molecule agonists of the androgen receptor (AR) signaling pathway in the presence of an antagonist - cell viability counter screen (AID 1259379);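 note: MDA-kb2 human breast cancer cells carrying an MMTV luciferase reporter; series mostly up to about 92 µM; nearly all actives have a fitted effect of over 25% in size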
In short: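 Viability counter screen: CellTiter-Fluor fluorescence, measured in the same wells as the luciferase read-out. MDA-kb2 cells, 3,000/well, with nilutamide at 3.0uM final and compounds at 15 concentrations, 16 hr at 37C, 0% CO2.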

[10] = qHTS assay to identify small molecule antagonists of the estrogen receptor beta (ER-beta) signaling pathway - cell viability counter screen (AID 1259382); note: series mostly up to about 92 µM; nearly all actives have a fitted effect of over 55% in size
In short: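 Luminescent ATP read-out (CellTiter-Glo, 30 min, RT) taken in the same wells as the bla reporter assay. HEK293T ER-beta-UAS-bla cells in 2% charcoal-stripped FBS were exposed to compounds with 1nM E2 for 16 hr at 37C.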

[11] = target: Estrogen receptor (Homo sapiens) (UniProt P03372); assay: qHTS assay to identify small molecule agonists of the estrogen receptor alpha (ER-alpha) signaling pathway in the presence of an antagonist (AID 1259383; calls by dose curve; note: top concentration of the series differs between compounds; nearly all actives have a fitted effect of over 15% in size)
In short: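 Luciferase luminescence (ONE-Glo, 30min at room temperature) measured in VM7Luc4E2 cells after 22hr compound exposure at 15 concentrations, with 10.0nM ICI-182,780 final present; cells express endogenous ER-alpha and carry four EREs upstream of luciferase.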

[12] = qHTS assay to identify small molecule agonists or antagonists of the thyroid stimulating hormone receptor (TSHR) signaling pathway - wild type cell line counter screen (AID 1259384; calls by dose curve)
In short: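 Counter screen in untransfected Hek293: compounds (15-point titration, triplicate) plus phosphodiesterase inhibitor Ro20-1724 added after 18 h plating; 30 min RT. Intracellular cAMP via competitive d2/cryptate immunoassay, 1 h incubation.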

[13] = target: Thyrotropin receptor (Homo sapiens) (UniProt P16473); assay: qHTS assay to identify small molecule antagonists of the thyroid stimulating hormone receptor (TSHR) signaling pathway (AID 1259385; calls by dose curve; note: nearly all actives have a fitted effect of over 20% in size)
In short: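 Antagonist mode: compound-treated TSHR-expressing HEK293 cells were stimulated with 1.5 ng/mL TSH (final) in presence of Ro20-1724 for 30 min at RT. HTRF cAMP detection after 1 h; each compound tested at 15 concentrations, triplicate.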

[14] = qHTS assay to identify small molecule agonists of the estrogen receptor alpha (ER-alpha) signaling pathway in the presence of an antagonist - cell viability counter screen (AID 1259386);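 note: series mostly up to about 92 µM; cells exposed to compounds for 22 h at 37 °C before the viability read; nearly all actives have a fitted effect of over 30% in size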
In short: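 Read-out: CellTiter-Fluor fluorescence after 1hr reagent incubation, measured in the same wells as the luciferase readout. VM7Luc4E2 cells were exposed to 15 compound concentrations with 10.0nM ICI-182,780 for 22hr at 37C.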

[15] = qHTS assay to identify small molecule antagonists of the sonic hedgehog signaling (Shh) pathway (AID 1259369; calls by dose curve; note: nearly all actives have a fitted effect of over 45% in size)
In short: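 Luminescence readout: firefly Luc under Gli1 response element in 3T3Gli1-Luc cells (NIH/3T3 clone). Antagonist mode, stimulation by conditioned medium; compound exposure 24hr at 37 C, 5% CO2.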

[16] = qHTS assay to identify small molecule agonists of the estrogen receptor beta (ER-beta) signaling pathway - cell viability counter screen (AID 1259380); note: nearly all actives have a fitted effect of over 30% in size
In short: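 Luminescence read-out (CellTiter-Glo, 30 min, room temp) taken in the same wells as the beta-lactamase reporter assay; ER-beta-UAS-bla HEK293T cells exposed to DMSO-dissolved compounds for 16 hr at 37C in 2% charcoal-stripped FBS medium.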

[17] = qHTS assay to identify small molecule HDAC inhibitors - cell viability counter screen (AID 1259365); note: series mostly up to about 92 µM; nearly all actives have a fitted effect of over 50% in size
In short: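 Wild-type HCT-116 cells were seeded at 1,500 per well, incubated overnight at 37 C, then exposed to compounds in DMSO for 2hr. Viability was read by CellTiter-Glo luminescence after 30min at room temperature.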

Measured: Potency

Chain of Estrogen receptor beta (Homo sapiens) (Q92731 whole entry, looked up): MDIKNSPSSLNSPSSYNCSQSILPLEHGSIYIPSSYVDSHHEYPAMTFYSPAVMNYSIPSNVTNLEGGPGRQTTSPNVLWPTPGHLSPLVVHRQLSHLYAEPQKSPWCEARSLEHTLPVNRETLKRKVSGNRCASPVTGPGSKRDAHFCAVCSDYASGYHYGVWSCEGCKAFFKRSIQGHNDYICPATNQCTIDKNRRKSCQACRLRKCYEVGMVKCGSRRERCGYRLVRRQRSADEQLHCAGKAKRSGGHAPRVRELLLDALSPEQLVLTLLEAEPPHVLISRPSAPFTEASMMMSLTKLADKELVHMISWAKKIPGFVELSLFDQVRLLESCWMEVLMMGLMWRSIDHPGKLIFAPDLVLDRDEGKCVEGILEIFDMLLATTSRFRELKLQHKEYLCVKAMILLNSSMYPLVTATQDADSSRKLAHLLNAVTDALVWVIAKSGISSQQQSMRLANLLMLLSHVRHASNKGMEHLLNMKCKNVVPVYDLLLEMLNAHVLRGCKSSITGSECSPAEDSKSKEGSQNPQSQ
Chain of Thyrotropin receptor (Homo sapiens) (P16473 whole entry, looked up): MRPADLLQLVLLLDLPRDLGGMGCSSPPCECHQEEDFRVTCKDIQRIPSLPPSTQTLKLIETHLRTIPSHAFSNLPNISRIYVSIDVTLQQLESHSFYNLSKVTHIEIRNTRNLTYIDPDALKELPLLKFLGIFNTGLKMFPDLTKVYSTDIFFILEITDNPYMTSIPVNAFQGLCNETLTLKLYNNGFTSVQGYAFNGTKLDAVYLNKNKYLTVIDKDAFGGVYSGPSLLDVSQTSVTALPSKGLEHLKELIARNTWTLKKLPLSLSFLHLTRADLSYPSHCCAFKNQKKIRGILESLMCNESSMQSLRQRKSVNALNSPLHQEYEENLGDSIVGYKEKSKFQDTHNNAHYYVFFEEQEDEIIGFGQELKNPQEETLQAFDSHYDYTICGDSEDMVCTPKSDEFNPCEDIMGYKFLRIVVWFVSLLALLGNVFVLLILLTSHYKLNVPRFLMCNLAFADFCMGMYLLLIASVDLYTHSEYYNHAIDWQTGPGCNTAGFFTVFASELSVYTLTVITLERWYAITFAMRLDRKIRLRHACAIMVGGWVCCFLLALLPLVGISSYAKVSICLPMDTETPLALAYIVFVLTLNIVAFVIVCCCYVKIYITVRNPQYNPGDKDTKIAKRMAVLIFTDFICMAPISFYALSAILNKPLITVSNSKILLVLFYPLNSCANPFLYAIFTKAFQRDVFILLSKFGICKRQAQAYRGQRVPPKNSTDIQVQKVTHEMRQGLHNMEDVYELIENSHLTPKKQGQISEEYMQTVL
Chain of Estrogen receptor (Homo sapiens) (P03372 whole entry, looked up): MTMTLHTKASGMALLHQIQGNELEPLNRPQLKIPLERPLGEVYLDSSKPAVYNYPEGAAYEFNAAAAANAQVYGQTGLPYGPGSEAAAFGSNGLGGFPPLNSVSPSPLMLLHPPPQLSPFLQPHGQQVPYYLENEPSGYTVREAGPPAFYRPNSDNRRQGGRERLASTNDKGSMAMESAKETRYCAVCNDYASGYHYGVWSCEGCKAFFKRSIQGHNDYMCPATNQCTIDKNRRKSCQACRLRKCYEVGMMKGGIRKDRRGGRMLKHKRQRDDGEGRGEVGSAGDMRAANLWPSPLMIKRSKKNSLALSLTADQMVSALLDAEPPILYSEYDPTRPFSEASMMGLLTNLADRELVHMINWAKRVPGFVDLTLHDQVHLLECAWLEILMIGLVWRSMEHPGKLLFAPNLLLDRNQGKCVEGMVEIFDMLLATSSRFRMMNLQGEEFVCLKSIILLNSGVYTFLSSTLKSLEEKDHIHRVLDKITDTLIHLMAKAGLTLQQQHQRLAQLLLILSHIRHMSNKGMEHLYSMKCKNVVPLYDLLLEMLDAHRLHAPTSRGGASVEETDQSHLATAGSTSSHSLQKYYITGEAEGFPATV

CCCCNc1ccc(C(=O)OCCN(CC)CC)cc1
not listed: [15] | [16] | [17]
inactive: all other assays above

COc1cc(C)ccc1C(C)C
not listed: [17]
inactive: all other assays above

CCC/C=C/CO
not listed: [7]
inactive: all other assays above

CCCCC(CC)COC(=O)COc1cc(Cl)c(Cl)cc1Cl (stereo unspecified)
not listed: [7] | [12] | [13]
inactive: all other assays above

O=S(=O)(O)C(F)(F)F
not listed: [15]
inactive: all other assays above

C=C(C)C(=O)OCCOP(=O)(O)O
not listed: [7] | [8] | [13]
inactive: all other assays above

Oc1ccccc1F
not listed: [8]
inactive: all other assays above
